Screening results deposited in PubChem BioAssay by National Center for Advancing Translational Sciences (NCATS).
Nrf2 inh: blocks Nrf2 signaling; Potency, µM (highest dose often 46 µM), actives largely listed as inhibitors; A549 ARE-Fluc reporter, luciferase luminescence, 18-24 h; AID 504444; hit rate 2.1% among 360,000; note: nearly all actives have a fitted effect of over 60% in size
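Quantitative HTS in A549 cells stably bearing an antioxidant response element-firefly luciferase construct. Inhibition of Nrf2-driven transcription was scored by luminescence after 18-24 h of compound exposure at 37 °C.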
LDHA block: LDHA (human) enzyme inhibition; purified LDHA, NADH/diaphorase-resazurin fluorescence; hits give low values; activity change, % (values are at about 110 or 230 µM); hit rate 0.15% among 480,000; AID 1347041; in the data active = activity change below about -30%; inconclusive = mostly about -25% to -30%
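LDH5 2 nM; NADH 0.06 mM, pyruvate 0.2 mM; 200 mM Tris pH 7.4, EDTA, Tween-20; 5 min RT. Detection: diaphorase 0.133 mg/mL + resazurin 37 µM, fluorescence ex540/em590 at 0 and 20 min; normalized to enzyme-free and DMSO wells.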
mIDH1 inhibitor: human IDH1 R132H inhibition | IDH1-R132H enzyme, NADPH consumption, diaphorase/resazurin fluorescence | Potency, µM (top dose mostly 76.6 µM), most hits filed as inhibitors | hit rate 0.093% among 390,000 | AID 602179; note: nearly all actives have a fitted effect of over 65% in size
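IDH1-R132H (0.5 ug/mL) preincubated 30 min with compound, then NADPH (0.016 mM) and alpha-KG (2 mM) added; 80 min at RT, pH 7.5. Remaining NADPH coupled via diaphorase/resazurin to fluorescence (540/590 nm); concentration-response curves normalized to no-enzyme control.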
Nrf2 activator: activators of Nrf2 (ARE) signaling; hit rate 0.31% among 410,000; AREc32 ARE-luciferase reporter (MCF7-derived line), luminescence, 24 h; Potency, µM (doses to about 46.1 µM), hits mostly activators; note: nearly all actives have a fitted effect of over 65% in size
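Luciferase luminescence (Steady-Glo, 30 min at room temperature) served as the read-out of ARE activation in AREc32 cells treated with compounds for 24 hr at 37 deg C.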
A549 tox-1: kills or reduces viability of A549 cells in Nrf2 counter-screen. Potency, µM (top dose mostly 46 µM), hits mostly inhibitors. hit rate 0.16% among 390,000. A549 ARE-Fluc cells, CellTiter-Fluor viability, 18-24 h
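Cytotoxicity counterscreen: CellTiter-Fluor fluorescence was measured in A549 ARE_Fluc cells after 18-24 h of compound exposure in a concentration series. The subsequent BugLite luminescent read reports ARE-luciferase activity.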
ALOX12 inh: inhibitors of human 12S-lipoxygenase ALOX12; purified 12hLO, xylenol orange hydroperoxide absorbance; Potency, µM (highest dose often 108 µM), actives largely listed as inhibitors; hit rate 1.1% among 580,000; AID 1671190
Target sequence (P18054 whole entry, looked up): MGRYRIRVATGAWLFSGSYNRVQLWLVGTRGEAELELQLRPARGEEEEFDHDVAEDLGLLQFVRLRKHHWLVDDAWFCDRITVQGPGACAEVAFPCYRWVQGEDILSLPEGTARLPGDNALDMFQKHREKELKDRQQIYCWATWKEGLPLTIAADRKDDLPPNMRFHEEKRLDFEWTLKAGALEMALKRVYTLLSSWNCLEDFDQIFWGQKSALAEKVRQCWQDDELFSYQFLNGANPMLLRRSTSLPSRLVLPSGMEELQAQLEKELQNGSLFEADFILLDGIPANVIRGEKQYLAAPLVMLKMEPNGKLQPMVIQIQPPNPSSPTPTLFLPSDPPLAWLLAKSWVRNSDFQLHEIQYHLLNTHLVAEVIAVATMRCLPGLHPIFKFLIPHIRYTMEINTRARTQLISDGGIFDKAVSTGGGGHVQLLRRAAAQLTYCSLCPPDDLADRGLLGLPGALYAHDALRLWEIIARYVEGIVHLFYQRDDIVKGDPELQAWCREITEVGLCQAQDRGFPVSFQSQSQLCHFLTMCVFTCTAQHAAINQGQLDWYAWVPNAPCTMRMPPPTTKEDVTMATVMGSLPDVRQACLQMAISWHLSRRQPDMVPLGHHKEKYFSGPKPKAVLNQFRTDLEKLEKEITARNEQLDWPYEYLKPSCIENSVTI
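Purified human 12hLO (150 nM final) in 25 mM Hepes, 0.01% Triton X-100, pH 7.0 was preincubated 15 min at room temperature with compound. Then 40 uM arachidonic acid was added, 30 min. Hydroperoxide was read by Fe-XO absorbance ratio 573/405 nm.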
FLuc counter 3: blocks purified firefly luciferase in Nrf2 counterscreen; shares compounds with Nrf2 inh; purified firefly luciferase, luminescence inhibition; Potency, µM (doses to about 57.5 µM), most hits filed as inhibitors; hit rate 4% among 1,400; note: nearly all actives have a fitted effect of over 65% in size
A549 tox-2: A549 cytotoxicity, Nrf2 inhibitor counterscreen; AID 720523; Potency, µM (series often up to 46.1 µM), hits mostly inhibitors; hit rate 2% among 1,400; shares compounds with Nrf2 inh; A549 ARE-Fluc cells, cytotoxicity counterscreen;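 note: cells exposed to compounds for 18 to 24 hours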
Nrf2 ARE inh: reduces Nrf2 ARE reporter signal in A549 cells; shares compounds with Nrf2 inh; AID 720524; A549 ARE-firefly luciferase reporter, luminescence; Potency, µM (series often up to 46.1 µM), actives largely listed as inhibitors; hit rate 74% among 1,400; note: nearly all actives have a fitted effect of over 65% in size
Numbers stand for hits; 0 = inactive; ? = inconclusive; - = not tested or not shown; [ ] = another dose, or the depositor's remark. Sampled rows, rich in hits. Any-hit rate of the full collection: about 2.7%. Unless noted, calls come from the whole dose curve; as a rule, active = well fitted curve in the direction sought with a large enough effect; inconclusive = small, poorly fitted or top-dose-only effect, or another doubt; inactive = no such curve, though single readings can be large; an effect the other way counts as inactive or inconclusive.

SMILES	Nrf2 inh	LDHA block	mIDH1 inhibitor	Nrf2 activator	A549 tox-1	ALOX12 inh	FLuc counter 3	A549 tox-2	Nrf2 ARE inh
COc1cc(C2c3c(-c4cc(C)ccc4O)n[nH]c3C(=O)N2Cc2cccnc2)cc(OC)c1OC (centres undefined)	0	0	0	0	0	0	-	-	-
COc1cc2ccc(=O)oc2cc1O	0	0	0	0	0	0	-	-	-
COc1ccc(-c2nc(CSCC(=O)N3CCN(c4cccc(C)c4C)CC3)c(C)o2)cc1OC	-	0	0	0	0	0	-	-	-
CCOC(=O)c1sc2nc(CN3CCC(C)CC3)[nH]c(=O)c2c1C	-	0	-	-	-	?	-	-	-
COc1ccc(-c2cc3nc4n(c(=O)c3s2)CCC4)cc1	?	0	0	0	0	0	-	-	-
CN(Cc1nccn1C)C(=O)c1cc(COc2cccc(C(F)(F)F)c2)on1	0	0	0	0	?	0	-	-	-
CCn1nc(C)c(CNC(=O)c2ccc(OC3CCN(Cc4ccccn4)CC3)cc2)c1C	1.5µM	0	0	0	0	0	0	0	1.5µM
CC1=C(C(=O)OCc2ccc3c(c2)OCO3)C(c2ccc(F)cc2)NC(=O)N1 (centres undefined)	4.1µM	0	0	0	0	0	0	0	8.2µM
CCC[n+]1c(/C=C/c2c(OC)cc(OC)cc2OC)ccc2ccccc21	-	0	-	-	-	-	0	7.3µM	2.3µM
COc1ccc(COC(=O)C2=C(C)NC(=O)NC2c2cccc(Br)c2)cc1 (centres undefined)	?	0	0	0	0	0	0	0	?
Cn1nccc1C(=O)Nc1cc(Cl)ccc1Cl	2.9µM	0	0	0	0	?	0	0	5.8µM
COc1ccc(NC(=O)c2cc(S(=O)(=O)N3CCCC3)cn2C)cc1Cl	3.7µM	0	0	0	0	0	0	0	0
CCOC(=O)O[C@]1(C(=O)COC(=O)CC)CC[C@H]2[C@@H]3CCC4=CC(=O)C=C[C@]4(C)[C@H]3[C@@H](O)C[C@@]21C	0.058µM	0	0	0	0	0	0	0	0.058µM
Cc1ccc(-n2nc3c(=O)n(C(C)C(=O)NCc4ccc(OC(C)C)cc4)nc(C)c3c2C)cc1 (centres undefined)	1.8µM	0	0	0	0	0	0	0	8.2µM
CCOc1ccc(NC(=S)NCCCc2ccccc2)cc1	?	0	0	0	0	?	-	-	-
Cc1nn(-c2ccc(NC(=O)c3ccncc3)cc2)c(C)c1Cl	3.7µM	0	0	0	0	0	0	0	7.3µM
COc1ccccc1C(=O)NCCCNC(=O)c1cccnc1	1.8µM	0	0	0	0	0	0	0	0
Cn1nnnc1Sc1ncnc2scc(-c3cccc(N)c3)c12	0	0	-	-	0	-	-	-	-
CC(C)c1ccc(/C=C(/CC(=O)O)c2nc3ccccc3o2)cc1	-	0	-	-	-	0	-	-	-
Cc1cccc(/C=C/c2cccs2)n1	-	-	-	-	-	-	0	0	2.6µM
CCOc1ccc(S(=O)(=O)N(C(=O)c2ccncc2)c2ccc3oc(C)c(C(=O)OC)c3c2)cc1	0.65µM	0	0	0	?	0	0	0	0
COc1cccc(-c2cc(C(=O)Nc3cc(C)n(Cc4ccc(Cl)cc4)n3)no2)c1	?	0	0	0	?	0	0	0	7.3µM
CCCC(C)NC(=O)COc1ccc(Sc2ccc(OCC(=O)NC(C)CCC)cc2)cc1 (centres undefined)	3.7µM	0	0	0	0	0	0	0	-
O=C(CS(=O)(=O)c1ccccc1)CS(=O)(=O)c1ccccc1	-	-	-	-	-	0	-	-	-
CCCCN(C(=O)c1cccnc1OCC)c1c(N)n(CCC)c(=O)[nH]c1=O	-	0	-	-	-	0	-	-	-
SMILES	Nrf2 inh	LDHA block	mIDH1 inhibitor	Nrf2 activator	A549 tox-1	ALOX12 inh	FLuc counter 3	A549 tox-2	Nrf2 ARE inh
Cc1[nH]n(-c2ccc(Br)cc2)c(=O)c1/C=N/NC(=O)c1ccccc1	?	0	0	0	?	0	-	-	-
COc1ccc(S(=O)(=O)N(C(=O)c2ccncc2)c2ccc3oc(C)c(C(C)=O)c3c2)cc1	5.8µM	0	0	0	0	?	0	0	?
CC(=O)Nc1cccc(OCc2ccccc2)c1	-	0	-	-	-	?	-	-	-
CCOC(=O)c1cnc2ccc(OCC)cc2c1NCCc1ccc(OC)c(OC)c1	3.7µM	0	0	0	0	0	0	?	13µM
O=C(CCC(=O)N1CCCCCC1)Nc1ccc2nc(NC(=O)c3ccccc3)sc2c1	-	0	-	-	-	?	-	-	-
Cc1cc(Nc2ccccc2Cl)c2ccccc2n1	?	0	0	0	0	0	-	-	-
CN1CCN(c2ccc(NC(=O)c3cccc(S(=O)(=O)NCc4cccs4)c3)cc2)CC1	-	0	-	-	-	?	-	-	-
CCOC(=O)c1c(C)[nH]c(C(=O)C(C)Sc2ccc(Cl)cc2)c1C (centres undefined)	0	0	0	0	0	0	-	-	-
CC(C)(C)NC(=O)CSc1nc(-c2ccco2)nc2ccccc12	-	0	-	-	-	0	-	-	-
COc1ccc(Cl)cc1C(=O)Nc1ccc(NC(C)=O)cc1	0	0	0	0	0	?	-	-	-
Cc1cc[n+](C(C)C(=O)c2ccc(-c3ccccc3)cc2)cc1 (centres undefined)	8.2µM	0	0	0	0	0	0	0	9.2µM
CC(=O)c1c(C)n(CC(=O)NCc2ccc3c(c2)OCO3)c2ccccc12	5.8µM	0	0	0	0	0	0	0	?
CC(=O)OCC(=O)C1(O)CCC2C3CCC4=CC(=O)C=CC4(C)C3(F)C(O)CC21C (centres undefined)	0.01µM	0	0	0	0	0	0	0	0.013µM
COc1ccc(CC(=O)Nc2cccc(SC)c2)cc1OC	2.9µM	0	0	0	0	0	0	0	8.2µM
Cc1cc(C)c(CN2CCN(C(=O)Cn3cnc4c(OCc5ccccc5)ncnc43)CC2)c(C)c1	3.7µM	0	0	0	0	0	0	0	6.5µM
Cn1cc(C(=O)NC2CCN(S(C)(=O)=O)CC2)c2ccccc21	-	0	-	-	-	0	-	-	-
CC(C)COc1ccccc1C1CC(=O)Nc2cc3c(cc21)OCO3 (centres undefined)	8.2µM	0	0	0	0	?	0	?	23µM
Cc1ccc(NC(CNS(=O)(=O)c2ccc(Cl)cc2)c2ccccc2)cc1 (centres undefined)	?	0	0	0	?	?	-	-	-
NC(=O)NCCC1=CCCCC1	0	0	0	0	0	0	-	-	-
CCOC(=O)N1CCN(C(=O)c2ccc(Cn3c(=S)[nH]c4cc5c(cc4c3=O)OCO5)cc2)CC1	9.2µM	0	0	0	?	0	0	0	8.2µM
O=C(Nc1nnc(-c2ccco2)s1)C1CCN(S(=O)(=O)c2ccc(Cl)cc2)CC1	0	0	0	0	0	0	-	-	-
O=c1c2ccccc2nc2n1CCN2Cc1ccc(Cl)cc1	5.8µM	0	0	0	0	0	0	0	4.1µM
